Compound activity from PubChem.
Tgondii IFNg: T. gondii growth inhibition under IFN-gamma; actives 3.8% (n = 69,000); Toxoplasma gondii growth in IFN-gamma-treated host cells; hits give low values; activity change, negative = inhibition, % (no concentration beside the values); in the data active = activity change below about -70%, passing the limit was not always enough;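 also: host cells are HeLa cells infected with Toxoplasma gondii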
Starred values were filed as active, the others as inactive. Only a selection was taken, and hits are over-represented in it overall.

SMILES	Tgondii IFNg
Cc1cnn(Cc2ccccc2Cl)c1NC(=O)c1ncc(F)cc1F	23.2
COc1ccccc1CN(C(=O)c1cc(F)c(OC)c(F)c1)C1CC1	-10.6
O=C(c1cc(C(F)(F)F)cc(C(F)(F)F)c1)N1CC=CCC1	21.6
CCCCSC(=S)NC1CCS(=O)(=O)C1 (centres undefined)	4.1
O=S(=O)(Cc1noc(-c2cc(Cl)cc(Cl)c2)n1)c1ccc(Cl)cc1	-87.5*
COc1ccc(N2CCN(C(=O)c3nc(-c4cccc(F)c4)n4c3CCCCC4)CC2)cc1	43.3
COc1cccc(-n2c(=O)c(C(=O)NCc3cc(F)cc(F)c3)c(O)c3cccnc32)c1	-101.3*
CN(Cc1cc2n(n1)CCNC2)Cc1cc(-c2ccccn2)no1	12.1
COCC(=O)N1CCC(N(C)Cc2cccnc2)CC1C(=O)O (centres undefined)	160.4
CC(=O)O[C@@]12CO[C@@H]1C[C@H](O)[C@@]1(C)C(=O)[C@H](O)C3=C(C)[C@@H](OC(=O)[C@H](O)[C@@H](NC(=O)OC(C)(C)C)c4ccccc4)C[C@@](O)([C@@H](OC(=O)c4ccccc4)C12)C3(C)C (some centres undefined)	-82.8*
COc1cc(CNc2ccc(N3CCOCC3)cc2)ccc1OCc1ccccc1F	-16.9
COCc1ncc(CN2CCN(c3nc(C)cnc3C)CC2)cn1	76.2
CCN1CCC2(CN(Cc3cccnc3)CC23CCN(C(=O)c2ccco2)CC3)C1=O (centres undefined)	4.4
CCOc1cccc(C2c3[nH]c4ccccc4c3CCN2C(=O)c2ccncc2)c1 (centres undefined)	-84.2*
S=c1[nH]nc(-c2ccncc2)n1-c1cccc(Cl)c1	14.7
CCOc1ccc(-c2cc3c(=O)n(Cc4nc(-c5ccc(OC(C)C)cc5)oc4C)ccn3n2)cc1	80.8
CCOc1ccc2nc(SCC(=O)c3ccc4c(c3)OCCO4)c(C#N)cc2c1	-49.7
COc1ccc2ncc3c(c2c1)-c1cc(Cl)ccc1OC3	254.7
CSc1ccc(C2c3[nH]c4ccccc4c3CCN2C(=O)c2ccccc2F)cc1 (centres undefined)	309.9
O=C(O)C1CC2(CCNCC2)CN1C(=O)c1cccc(Oc2ccccc2)c1 (centres undefined)	11.1
COc1ccc(OC)c(NC(=O)N2CCC3(CC2)Nc2cc(C)ccc2-n2cccc23)c1	224.7
COc1ccc(-c2cc3c(C)nc(N)nc3n(C3CCC(OCCO)CC3)c2=O)cn1 (centres undefined)	-82.9*
O=C(O)CCN(Cc1ccco1)S(=O)(=O)c1ccc(Cl)cc1	-7.0
CCc1[nH]c2ccc(CNc3cc(COC)ncn3)cc2c1C	-78.1*
C[C@H](CO)N1C[C@H](C)[C@@H](CN(C)Cc2ccc(Cl)c(Cl)c2)OCCCC[C@H](C)Oc2ccc(NS(=O)(=O)c3cccs3)cc2C1=O	-173.0*
SMILES	Tgondii IFNg
COc1cccc(CNC(=O)c2c(O)c3cccnc3n(-c3cccc(F)c3)c2=O)c1	-98.4*
CS(=O)(=O)N1CCCn2c(nnc2Cn2cccn2)C1	3.5
Cc1ccc(N(CC(=O)N2CCC(=O)NCC2C)S(C)(=O)=O)cc1 (centres undefined)	12.0
Cc1cccc(C)c1NS(=O)(=O)c1cc2c3c(c1)CCC(=O)N3CCC2	-3.5
CC(C)(C)Nc1ncnc2c1cnn2-c1ccc(Cl)cc1	-45.9
CCOc1cccc(C2c3[nH]c4ccccc4c3CCN2C(=O)c2cccc(C)c2)c1 (centres undefined)	-112.5*
CN(C)CCN1C2(CCN(C(=O)c3ccno3)C2)c2ccccc2S1(=O)=O (centres undefined)	205.1
O=c1[nH]c2ccc(NCC#Cc3ccccc3)cc2[nH]1	-83.5*
COc1cc([C@@H]2c3cc4c(cc3[C@@H](O[C@@H]3O[C@@H]5CO[C@@H](C)O[C@H]5[C@H](O)[C@H]3O)[C@H]3COC(=O)[C@H]23)OCO4)cc(OC)c1O	-80.0*
O=C(c1cncc(N2C[C@@H]3[C@H](C2)[C@H]2CC[C@@H]3O2)n1)N1CCOCC1	1.0
COc1c(F)cc(-c2c(-c3ccccc3)ncn2CCO)cc1Cl	-55.4
C#C[C@]1(O)CCC2C3CCC4=CC(=O)CC[C@@H]4C3CC[C@@]21C (some centres undefined)	-81.0*
O=C(CN1CCC(c2cc(=O)n3c(n2)CCCCC3)CC1)N1CCC(c2ccncc2)CC1	4.3
Cc1cc(C)n(-c2ccc(C(=O)Nc3nnc(CCc4ccccc4)s3)cc2)n1	-26.0
CCC(=O)N1CCC2(CC1)CC(N(C)Cc1ccccc1)CO2 (centres undefined)	-7.6
O=C(Cn1ncc2c(N3CCCCCC3)ncnc21)Nc1ccc(F)cc1	-2.6
O=C(CCC1CCCO1)Nc1ncc(Cc2cccc(C(F)(F)F)c2)s1 (centres undefined)	-99.3*
CCc1ccc(Nc2nc(C(=O)NC3CC3)nc3ccccc23)cc1	-54.2
CC(=O)N1CCOC(Cc2cccc(C(F)(F)F)c2)C1 (centres undefined)	-2.7
CC(C)c1c(O)ccc2c1CCC1C(C)(C)CCC[C@]21C (some centres undefined)	-46.3
CC(C)Cc1cc(CNC(=O)c2cccc3c2NCCC3)no1	-15.3
C[C@]12CCC3c4ccc(O)cc4CCC3C1C[C@@H](O)[C@@H]2O (some centres undefined)	-4.0
CN(Cc1ccccc1)C1CCN(Cc2cnn(C)c2)C(C(=O)O)C1 (centres undefined)	24.1
COc1ccc2[nH]c(=O)c(CNc3c(C)cc[nH]c3=O)cc2c1	139.3
O=C(NCCc1csc(-c2ccc(F)cc2)n1)c1ccc(Br)cc1	-78.7*
SMILES	Tgondii IFNg
O=C(c1ccc(-c2ccsc2)nc1)N1CCCC(c2ccccc2)CC1 (centres undefined)	-9.6
O=C(c1ccc2nc[nH]c2c1)N1CCCC(CCc2ccccc2)(C(=O)O)C1 (centres undefined)	12.2
Cc1nc2ccccn2c(=O)c1CCN1CCC(C(=O)c2ccc(F)cc2)CC1	3.8
CCOC(=O)c1coc(N2CCCC3(C2)C(=O)N(C)c2ccccc23)n1 (centres undefined)	-32.3
O=C(CSc1nnc(CNc2ccc(F)cc2)o1)c1ccccc1F	0.4
O=C(c1cccs1)N(CCN1CCOCC1)C1CCN(c2ccc3c(c2)OCO3)CC1	-53.0
O=C(O)C1c2ccccc2C(=O)N(C2CCCC2)C12CCCCC2 (centres undefined)	-10.6
COc1cc2ncnc(Nc3ccc(F)c(Cl)c3)c2cc1NC(=O)/C=C/CN1CCCCC1	-81.9*
CC(C)CN(C[C@@H](O)[C@H](Cc1ccccc1)NC(=O)O[C@H]1CO[C@H]2OCC[C@H]21)S(=O)(=O)c1ccc(N)cc1	-72.1*
Cc1oc(-c2cccc(Cl)c2)nc1CN(C)S(=O)(=O)c1ccc(F)cc1	-16.2
COc1ncc(C(=O)N2CCOC(c3ccc(Cl)c(Cl)c3)C2)cn1 (centres undefined)	-15.0
Cc1cccnc1CC(C)Nc1cc(N2CCOCC2)nc(N)n1 (centres undefined)	5.6
CCOC(=O)C1CCCN(C(=O)Cn2cccc2-c2nc(-c3ccc(C)cc3)cs2)C1 (centres undefined)	-12.1
COCCN1CCCn2c(nc(CNS(C)(=O)=O)cc2=O)C1	-0.5
CC(=O)OCC(=O)[C@H]1CC[C@H]2[C@@H]3CC=C4C[C@@H](O)CC[C@]4(C)[C@H]3CC[C@]12C	-34.9
Cc1oc(-c2ccc(NC(=O)c3ccc(Br)cc3)cc2)nc1Cn1cccn1	-52.7
CC(C)CNC(=O)C1Cn2ccnc2C2(CCN(Cc3nccs3)CC2)O1 (centres undefined)	427.8
Cc1cc(C)n(-c2nnc(SCC(=O)Nc3ccccc3)c3ccccc23)n1	2.8
COc1ccc(S(=O)(=O)Nc2ccc3c(c2)C(=O)N([C@@H](C)CO)C[C@@H](C)[C@H](CN(C)C(=O)Nc2c(C)noc2C)OCCCC[C@H](C)O3)cc1	-1.8
O=C1CCC(C(=O)N2CCc3[nH]nc(-c4cccc5ccccc45)c3C2)CN1 (centres undefined)	2.0
O=C(Nc1ccc(Cl)cc1)OCc1cccc(COC(=O)Nc2ccc(Cl)cc2)n1	-98.5*
O=C(Cc1ccc(F)cc1)NCCc1csc(-c2ccc(F)cc2)n1	30.4
COc1ccc(-c2nc(Cn3ccn4nc(-c5ccc(OC)c(OC)c5)cc4c3=O)c(C)o2)c(OC)c1	65.7
CC1CCCN(C(=O)CCN2CCC(c3cccc(O)c3)CC2)C1 (centres undefined)	-7.2
O=C(NCCCO)c1cc(-c2ccn(-c3ccccc3)n2)n2ccccc12	-3.7
